Experimental findings from paper PMC4552634, “A New Set of Chemical Starting Points with Plasmodium falciparum Transmission-Blocking Potential for Antimalarial Drug Discovery” (PLoS ONE, 2015) are described below.

The test system of the test is P. falciparum stage V gametocytes. Also noted: BacTiter-Glo ATP luminescence viability of purified stage V gametocytes in 384-well plates, per cent inhibition versus DMSO. The settings on record: 48 h, 5 µM, inhibitor.

Structures are written as SMILES. Read-outs that look alike come from different tables or passages of the source. About 3,200 (25%) of roughly 13,000 compounds showed an effect of 50% or more. This is one part of the list.

Regarding `O=C1C(c2ccccc2)=C(Nc2ccc([N+](=O)[O-])cc2)c2ccccc21` [TCMDC-125490], the % Inhibition (commonly the drop in the measured response relative to a control, in per cent) stood at 10.18%. Still for that read-out and setting: to `CCOC(=O)C(C(C)=O)C(c1ccccc1)C(C(C)=O)C(=O)OCC` (stereo not shown) [TCMDC-125515] belongs 28.08%; to `COc1ccc(N2C(N)=NC(N)=NC2(C)C)cc1OC` [TCMDC-124282], 18.93%. Turning to `Cc1ccc(Nc2nc3cc(N(C)c4ccnc(Nc5cccc(CCS(C)(=O)=O)c5)n4)ccc3n2C)cc1` [TCMDC-138853], the “% Inhibition” value was found to be -59.51%. Regarding `CCCC(C)Nc1nc(C)cc(N[C@@H](CC(C)C)C(=O)Nc2ccc(OC)cc2)n1` (stereo partly shown) [TCMDC-134896], the “% Inhibition” value amounted to -21.51%.

As for `COc1cc2nc(NCCN3CCOCC3)n3nc(-c4ccccc4)nc3c2cc1OC` [TCMDC-124407], the “% Inhibition” value is listed as -12.35%. Take `O=C(NCCc1cccc(Cl)c1Cl)c1cnc(N2CCN(c3ccncc3)CC2)c(Cl)c1` [TCMDC-134597]: the “% Inhibition” value was determined as -18.32%. Turning to `COc1ccc2[nH]c3ccccc3c(=O)c2c1` [TCMDC-123948], the “% Inhibition” value is 14.64%. With `CCCCNc1nccc2ccc(-c3ccncc3)cc12` [TCMDC-136490], the “% Inhibition” value is on record as -10.89%. As for `Cn1cncc1-c1cc2c(Nc3ccc(OCc4ccccc4)cc3)ncnc2cn1` [TCMDC-137188], the “% Inhibition” value was -27.44%.

`O=C(/C=C/c1ccc(Cl)c(Cl)c1)NCCCCCN1CCCC(CNC(=O)Nc2ccc(Oc3ccccc3)cc2)C1` (stereo not shown) [TCMDC-139522]: the “% Inhibition” value is on record as 54.61%.

Take `Cc1cc(=O)[nH]c(-n2nc(C)cc2NC(=O)CC(c2ccccc2)c2ccccc2)n1` [TCMDC-124944]: the “% Inhibition” value was found to be -15.6%. Take `CCCOc1ccc(-c2nonc2NC(=O)c2ccccc2OC)cc1OCCC` [TCMDC-124766]: the “% Inhibition” value is on record as 53.56%. Take `CC[C@H]1CN2CC[C@@H]1C[C@H]2[C@H](O)c1cc(N2CCC(O)(c3ccc(Cl)cc3)CC2)nc2ccc(OC)cc12` [TCMDC-141439]: the “% Inhibition” value amounted to 74.49%.

In the case of `Cc1ccc(-c2cccc3c(NC(=O)Nc4ccc5nccc(N6CCN(C)CC6)c5c4)cccc23)cn1` [TCMDC-139367], the “% Inhibition” value turned out to be -6.741%.

Turning to `Cc1nc2ccc3ccc(CNc4ccc(C(=O)N[C@@H](CCC(=O)O)C(=O)O)cc4)cc3c2c(=O)[nH]1` [TCMDC-137629], the “% Inhibition” value came out at 7.462%. As for `c1csc(-c2nc(N3CCCC3)ncc2-c2ccsc2)n1` [TCMDC-125373], the “% Inhibition” value is reported as 23.84%.

With `CCc1ccc(CN(CCCOc2cccc(CC(=O)NCc3cnc[nH]3)c2)Cc2ccc(-n3ccnc3)cc2)cc1` [TCMDC-134288], the “% Inhibition” value is recorded as 15.75%.

Take `Fc1ccc2nc(-c3cccc(-c4ccc(CN5CCN(CCN6CCOCC6)CC5)cc4)c3)[nH]c2c1` [TCMDC-133942]: the “% Inhibition” value is given as 39.55%. For the compound `COc1cccc(CNC(=O)[C@@H]2CN(C(=O)c3ccccc3)CCN2)c1` [TCMDC-141267], the “% Inhibition” value is reported as -8.525%. As to `O=C(NC1CCCCC1)c1csc(C2CCCN(C(=O)c3ccc(O)c(-c4cccc(C(F)(F)F)c4)c3)C2)n1` (stereo not drawn) [TCMDC-140156], the “% Inhibition” value is reported as 5.189%.

Regarding `CC(C)CCN1CCC(Oc2ccc(NC(=O)c3cccs3)cc2Cl)C1` (stereo not shown) [TCMDC-133979], the “% Inhibition” value was 54.06%. For the compound `O=C1NC(c2ccc(N3CCCCCC3)cc2)Nc2ccccc21` (stereo not shown) [TCMDC-125058], the “% Inhibition” value came out at 38.08%. As for `CC[C@H]1CN2CC[C@H]1C[C@H]2[C@H](O)c1cc(N2CCCC(CO)C2)nc2ccc(OC)cc12` (stereo partly shown) [TCMDC-141417], the “% Inhibition” value is -19.77%. In the case of `CCOC(=O)c1ccc(COc2ccc(C)nc2)cc1` [TCMDC-131377], the “% Inhibition” value stood at 0.9057%. Regarding `CCCc1cc(Cc2cnc(N)nc2N)cc(CCC)c1OC` [TCMDC-137694], the “% Inhibition” value is -10.37%. On the same count and under the same terms, the result for `COc1cccc(C(=O)NCCc2cccc(Cl)c2)c1OCc1ccccc1` [TCMDC-141235] reads -13.17%; that for `CCNC(=O)NC1CCN(Cc2c(-c3cccs3)nc3ccccc3c2C(=O)N[C@@H](C)C2CCCCC2)CC1` [TCMDC-141704], 101.3%. For `CC(C)C[C@H](Nc1ccnc(NCC2CCCCC2)n1)C(=O)Nc1ccccc1` [TCMDC-134714], the “% Inhibition” value was -42.51%. In the case of `CCC(C)NCCC(c1ccccc1)c1ccccc1O` (stereo not drawn) [TCMDC-125727], the “% Inhibition” value was found to be 32.82%.

With `Cc1ccc(F)cc1S(=O)(=O)Nc1ccc(CCN2CCC(N3CCCCC3)CC2)cc1` [TCMDC-134088], the “% Inhibition” value came out at 60.27%. On the same count and under the same terms, to `COc1cc(NC(=O)c2cc3c(C)nn(-c4cccc(C(F)(F)F)c4)c3s2)cc(OC)c1OC` [TCMDC-123615] belongs -65.38%. In the case of `COc1cc(C)nc2ccc(NC(=O)Nc3ccccc3[N+](=O)[O-])cc12` [TCMDC-139396], the “% Inhibition” value is 3.442%. In the case of `COc1ccc(Cl)cc1N1CCN(CCCNC(=O)c2ccc(-c3nc4c(C)cccc4[nH]3)s2)CC1` [TCMDC-140050], the “% Inhibition” value is listed as -10.33%. Regarding `CCCO[C@H](C(=O)OC)[C@@H](CC1Cc2ccccc2C1)C(=O)NCCC1=CCCCC1` [TCMDC-140419], the “% Inhibition” value is -16.75%. On to `COc1ccc2nccc(NN=Cc3cccc(C)n3)c2c1` [TCMDC-142034], for which the “% Inhibition” value is -10.1%.

Turning to `CCCNCc1ccc(-c2ccc(CN(CCOC)C(=O)c3cccc(C#N)c3)cc2)nc1` [TCMDC-141538], the “% Inhibition” value is listed as 90.8%. Take `Cc1c(C)c2c(c(C)c1O)CC[C@](C)(C(=O)NC1CCC(CN3CCC(c4c[nH]c5ccccc45)CC3)CC1)O2` (stereo partly shown) [TCMDC-139895]: the “% Inhibition” value (% Inhibition) is -20.01%. On to `CN1CCN(CCCN(Cc2ccc(-c3cccc(CNC4CCCC4)c3)cc2)C(=O)/C=C/c2ccccc2)CC1` [TCMDC-140547], for which the “% Inhibition” value was 114.1%. Same read-out and setting: the result for `Cc1cc(C)c(C(=O)Nc2n[nH]c3nnc(-c4cccc(F)c4F)cc23)c(C)c1` [TCMDC-141220] reads 6.955%.

In the case of `O=C(CCc1nc2c(cnn2-c2ccccc2)c(=O)[nH]1)NC1CCSc2ccccc21` (stereo not shown) [TCMDC-124875], the “% Inhibition” value was -14.45%.

For the compound `CCOc1ccc(C2CCN(CCN3CCC(NC(=O)c4ccc(-c5ccc(C(F)(F)F)cc5)cc4)CC3)CC2)c(OCC2CC2)c1` [TCMDC-138832], the “% Inhibition” value is listed as -29.12%. Take `Cc1cc(=O)c2cc(-c3ccc(OC(F)(F)F)cc3)ccc2[nH]1` [TCMDC-137042]: the “% Inhibition” value is 32.81%. The same measure, in the same setting: to `COc1ccc(CNC(=O)NC2CCN(c3ccnc(Nc4ccc(F)cc4)n3)C2)cc1` (stereo not drawn) [TCMDC-133592] belongs -44.87%. Regarding `COc1ccc(CNC2CCN(C)CC2)cc1-c1ccc(S(=O)(=O)NC2CCC2)s1` [TCMDC-132254], the “% Inhibition” value turned out to be 75.62%. `COc1ccc(-c2cccc(NC(=O)c3ccccc3)c2)cc1CN1CCCN(C)CC1` [TCMDC-132627]: the “% Inhibition” value came to 80.03%.

As to `COc1ccc2nc(C)cc(NCc3ccc4ccccc4c3)c2c1.Cl` [TCMDC-138977], the “% Inhibition” value was 6.085%.

Consider `COc1ccccc1/C=C/C(=O)NCCC1CCN(CCCCCNC(=O)/C=C/c2ccc(Cl)c(Cl)c2)CC1` [TCMDC-139999], for which the “% Inhibition” value stood at 48.92%. On to `Cc1cc(N)c2cc(NC(=O)/C=C/c3ccccc3Cl)ccc2n1` [TCMDC-139459], for which the “% Inhibition” value worked out at 113.2%. `Cc1cccc(CCNC(=O)c2cc(Br)cc(N3CCN(c4ccncc4)CC3)c2)c1` [TCMDC-135149]: the “% Inhibition” value is recorded as -71.81%. In the case of `CCN(CC)CCN(Cc1ccc(-c2ccc(C(F)(F)F)cc2)cc1)C(=O)Cn1cc(Cc2cnn(C)c2)c(=O)nc1/C=C/c1ccc(F)cc1` [TCMDC-140741], the “% Inhibition” value amounted to 95.48%. Regarding `COCCn1c(SC(C)C(=O)Nc2cc(C(F)(F)F)ccc2Cl)nc2ccccc2c1=O` (stereo not shown) [TCMDC-125030], the “% Inhibition” value stood at 60.86%. Regarding `COc1cc(C(=O)NC2CCC(CN3CCC(c4c[nH]c5ccccc45)CC3)CC2)cc(Cl)n1` (stereo not shown) [TCMDC-139937], the “% Inhibition” value turned out to be 89.84%.

Take `CC(C)CCNC(=N)Nc1ccc(OCCCCCOc2ccc(NC(=N)NCCC(C)C)cc2)cc1` [TCMDC-137614]: the “% Inhibition” value worked out at 113.6%. Same read-out and setting: the result for `Cc1cnc(C[S+]([O-])c2nc3ccc(C(F)(F)F)cc3[nH]2)cc1OCc1ccccc1` (stereo not shown) [TCMDC-131542] reads 10.44%. On the same count and under the same terms, the result for `CCCCCCCN(Cc1ccc(OC(C)(C)C(=O)OCC)cc1)C(=O)Nc1ccc(Cl)cc1OCC` [TCMDC-131919] reads 74.71%; that for `O=C(NCC1CCC(C(=O)NC2CCCc3ccccc32)CC1)c1ccc(O)c(-c2cccc([N+](=O)[O-])c2)c1` (stereo not shown) [TCMDC-140882], 10.62%. In the case of `Cc1c(C)c2c(c(C)c1O)CC[C@](C)(C(=O)NC1CCC(CN3CCC(c4c[nH]c5ccccc45)CC3)CC1)O2` (stereo partly shown) [TCMDC-139890], the “% Inhibition” value (% Inhibition) is given as -54.12%. On to `Cc1cnc(CCNC(=O)c2cc(-c3ccc(Cl)cc3)cs2)[nH]1` [TCMDC-133804], for which the “% Inhibition” value turned out to be 0.312%. As for `FC(F)(F)c1ccc2nccc(NN=Cc3ccccc3)c2c1` [TCMDC-142024], the “% Inhibition” value is recorded as -3.615%. With `NC(N)=NC(=O)Nc1ccc(Cl)c(C(F)(F)F)c1` [TCMDC-137469], the “% Inhibition” value was -12.43%. Turning to `COc1cc(C(=O)Nc2cccc(-c3nc4ccccc4[nH]3)c2)ccc1OC(C)=O` [TCMDC-123603], the “% Inhibition” value is given as -70.82%. Take `CC(C)S(=O)(=O)N1CCN(Cc2ccc3c(c2)nc(NC(=O)c2ccsc2)n3C[C@H](O)c2ccccc2)CC1` [TCMDC-138569]: the “% Inhibition” value amounted to -9.312%.

Consider `COc1cc(-c2cc3cc(Cl)c(Cl)cc3[nH]2)ccc1C(=O)NCCC1CCCN1C` (stereo not drawn) [TCMDC-141287], for which the “% Inhibition” value was found to be -25.11%. `COc1ccc(-c2ccc(NC(=O)c3ccc(Cl)cc3)cc2)cc1CN(C)CCO` [TCMDC-132513]: the “% Inhibition” value was 86.93%. For the compound `CCN(CC)CCN1C(=O)c2oc3ccc(Cl)cc3c(=O)c2C1c1ccc(SC)cc1` (stereo not shown) [TCMDC-124623], the “% Inhibition” value is listed as 3.621%. The same measure, in the same setting: to `COc1ccc(CNC2CCN(C)CC2)cc1-c1ccc(S(=O)(=O)NC2CCC2)c(C)c1` [TCMDC-132270] belongs 86.28%.
